MEKK2wt PB1 HTS – raises or lowers MEK5 binding to wildtype human MEKK2 PB1 domain. AID 1531. hit rate 1.1% among 290,000. Q9Y2U5. bead flow cytometry, Alexa488-MEK5 binding to MEKK2 WT; actives lie on both sides. binding response (% of control), % at 10 µM; in the data active = binding response below about 67% or above about 130%
MEKK2 mut-MEK5 – signal of MEK5 binding to mutant human MEKK2 PB1 domain. hit rate 0.35% among 290,000. bead flow cytometry, Alexa488-MEK5 binding to MEKK2 mutant. percent response, % at 10 µM; in the data active = percent response above about 24%, passing the limit was not always enough
SKN-1 block – C. elegans SKN-1 inhibition; hit rate 0.49% among 360,000; C. elegans VP596 Pgst-4::GFP/RFP ratio, acrylamide-induced, 24 h; inhibition, % at 21.8 µM;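 active = interference check ratio from 0.5 to 1.5 plus GFP to RFP signal ratio inhibition reaching or exceeding a fixed threshold, cut at about 30% in these data, passing the limit was not always enough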
MEKK3 PB1 HTS – MEKK3-MEK5 PB1 interaction, increase or decrease. bead-based flow cytometry, Alexa488-MEK5 binding to MEKK3; actives lie on both sides; 0 = blocked by unlabeled MEK5, 100 = vehicle. binding response (% of control), % at 10 µM. hit rate 1.4% among 290,000. AID 1529. Q99759;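 active = binding response more than 3 SD above or below the average of its plate-row segment, actives on both sides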;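 note: Alexa488 bead fluorescence after subtracting the streptavidin-only scavenger bead signal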
Target sequence (Q99759 whole entry, looked up): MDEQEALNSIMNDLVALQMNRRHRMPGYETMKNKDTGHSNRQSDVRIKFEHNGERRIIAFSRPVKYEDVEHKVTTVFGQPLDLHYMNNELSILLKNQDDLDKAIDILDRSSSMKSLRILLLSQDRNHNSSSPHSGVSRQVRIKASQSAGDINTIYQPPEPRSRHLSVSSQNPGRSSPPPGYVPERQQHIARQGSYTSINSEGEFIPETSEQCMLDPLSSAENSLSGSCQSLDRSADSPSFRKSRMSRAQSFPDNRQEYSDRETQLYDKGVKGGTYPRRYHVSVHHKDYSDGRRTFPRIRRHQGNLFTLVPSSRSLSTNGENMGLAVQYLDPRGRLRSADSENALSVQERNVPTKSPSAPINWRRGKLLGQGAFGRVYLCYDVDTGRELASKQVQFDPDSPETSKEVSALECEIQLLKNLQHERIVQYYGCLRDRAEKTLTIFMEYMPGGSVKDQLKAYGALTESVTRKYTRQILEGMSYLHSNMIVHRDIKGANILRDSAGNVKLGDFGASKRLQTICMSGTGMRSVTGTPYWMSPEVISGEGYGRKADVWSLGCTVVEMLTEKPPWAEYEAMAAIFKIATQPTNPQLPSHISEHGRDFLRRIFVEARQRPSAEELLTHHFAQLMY
NRP1-CendR mod – alters CendR peptide binding to human NRP-1 | O14786 | FAM-RPARPAR peptide binding to NRP-1, fluorescence polarization | inhibition, % at 25 µM | hit rate 0.85% among 360,000 | AID 602438;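 active = inhibition or corrected inhibition above about 18%, plus a signal ratio from 0.5 to 1.5, limit read from the data, passing the limit was not always enough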
MEKK2wt confirm – raises or lowers MEK5 binding to wildtype human MEKK2, retest; binding response (% of control), % at 10 µM; bead flow cytometry, Alexa488-MEK5 binding to MEKK2 WT; actives lie on both sides; shares compounds with MEKK3 PB1 HTS; hit rate 2.4% among 5,900; in the data active = binding response below about 16% or above about 210%; inactive = in between
MEKK2mut confirm – signal of MEK5 binding to mutant human MEKK2, retest; hit rate 2% among 5,900; AID 1893; shares compounds with MEKK3 PB1 HTS; bead flow cytometry, Alexa488-MEK5 binding to MEKK2 mutant; percent response, % at 10 µM; in the data active = percent response mostly above about 71%, no sharp cut-off; inactive = mostly below about 38%;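 note: higher means compound restores mutant binding toward wildtype level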
MEKK3 confirm – MEKK3-MEK5 PB1 inhibition, single concentration confirmation; hit rate 1.8% among 5,900; bead flow cytometry, Alexa488-MEK5 binding to MEKK3; hits give low values; shares compounds with MEKK3 PB1 HTS; binding response (% of control), % at 10 µM;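 active = binding response below 72% of control, or above a set upper limit, though filed actives all read lower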;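 note: 100% = DMSO only wells and 0% = binding blocked by excess unlabeled MEK5; lower values mean stronger disruption of MEK5 binding to MEKK3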
Active calls of the source: *; / = no result given; ! = a repeat was not active; [ ] = remark or other dose. This is a sample that favours compounds with a hit; in the whole collection about 3.2% have one here.

SMILES | MEKK2wt PB1 HTS | MEKK2 mut-MEK5 | SKN-1 block | MEKK3 PB1 HTS | NRP1-CendR mod | MEKK2wt confirm | MEKK2mut confirm | MEKK3 confirm
Cc1cc(C(=O)COC(=O)Cc2n[nH]c(=O)c3ccccc23)c(C)n1-c1cccc(C(F)(F)F)c1 | 104 | 1 | 19 | 136* | 4 | 103 | -2 | 101
CC(=O)Oc1ccc(-c2ccc(C(=O)O)cc2)cc1 | 110 | 7 | 11 | 110 | -4 | / | / | /
C=CCNC(=S)Nc1ccccc1 | 77 | -13 | 6 | 79*[inhibitor] | -3 | 99 | -6 | 98
COc1ccc(C(=O)CSc2nnc(NC(=O)C3CC(=O)N(c4ccccc4)C3)s2)cc1 (stereo not drawn) | 105 | 1 | 12 | 136* | 8 | 104 | 9 | 104
C=CCNC(=O)c1ccc(-n2cccc2)cc1 | 122 | 5 | 3 | 138* | -2 | 99 | -3 | 101
CCCN1C[C@@H](C)[C@@H](OC)CN(C)C(=O)c2ccc(NC(=O)c3cccc(F)c3)cc2OC[C@H]1C | / | / | 8 | / | 16 | / | / | /
CCCCOC(=O)C[N+](C)(C)CCOC1CC2CCC1(C)C2(C)C (stereo not drawn) | 110 | 1 | -3 | 119 | -4 | / | / | /
COCCNC(=S)NN=C1CCCCCC1 | 7.0*[inhibitor] | -46 | 9 | 4.0*[inhibitor] | 12 | 102 | 0 | 102
CCOc1cc(C(N)=O)cc(OCC)c1OCC | 111 | 5 | 6 | 106 | 5 | / | / | /
O=C(CC1Sc2ccccc2NC1=O)NNc1ccc(F)cc1 (stereo not drawn) | / | / | 13 | / | 1 | / | / | /
COc1ccc(C(=O)N(CC2CCCO2)C(C(=O)NCCC(C)C)c2ccc(C)cc2)cc1OC (stereo not drawn) | 111 | 2 | 2 | 132* | -1 | 90 | 1 | 94
CC(C)(C)N(NC(=O)OCc1ccccc1)C(=O)c1ccccc1Cl | 101 | -1 | 17 | 111 | -5 | / | / | /
O=c1c(-c2ccc3c(c2)OCCO3)coc2cc(OC3OC(CO)C(O)C(O)C3O)ccc12 (stereo not drawn) | 46*[inhibitor] | -11 | -11 | 44*[inhibitor] | -3 | 97 | -5 | 103
COc1cc(/C=C2\SC(=O)N(CCN)C2=O)ccc1OS(=O)(=O)c1cc(C)ccc1C | 178* | 14 | 0 | 97 | 5 | 191 | 54 | 110
CSCC[C@H](NC(=O)C1CCCC1)c1nc2ccccc2[nH]1 | 68 | -16 | 0 | 69*[inhibitor] | 4 | 108 | 5 | 104
Oc1ccccc1-c1cc(-c2ccco2)[nH]n1 | 96 | -1 | -11 | 103 | -13 | / | / | /
Cc1ccccc1OCCNc1cc(N2CC(C)NC(C)C2)ccc1[N+](=O)[O-] (stereo not drawn) | 198* | 47 | 10 | 120 | -4 | 137 | 31 | 100
COC/C=C/C1=CC2=CC(=O)C(C)(OC(=O)c3cnc4ccccc4n3)C(=O)C2=CN1C1CCCC1 (stereo not drawn) | 93 | -1 | / | 91 | / | / | / | /
CC1=C(C(=O)N2CCCCCC2)CC(CC(=O)NCCCCc2ccccc2)C(=O)N1Cc1ccccc1 (stereo not drawn) | / | / | -4 | / | 12 | / | / | /
COc1cc2nc(N3CCN(C(=O)C4COc5ccccc5O4)CC3)nc(N)c2cc1OC (stereo not drawn) | 150*! | 15 | -11 | 116 | 1 | 146 | 27 | 111
Cc1ccccc1C(=O)NC1CCN(CC(=O)Nc2ccc3c(c2)OCCO3)CC1 | 89 | -14 | 2 | 88 | 9 | / | / | /
COCCN(C(=O)COC(=O)C1CCCCC1)c1c(N)n(Cc2ccccc2)c(=O)[nH]c1=O | / | / | 6 | / | -4 | / | / | /
CCOc1ccc(-c2cncc3nccn23)cc1 | / | / | 19 | / | -7 | / | / | /
O=C(Nc1ccccc1)c1cccc(N2CCCC2=O)c1 | 77 | -16 | 3 | 61*[inhibitor] | 0 | 107 | 13 | 110
CCN(CC)Cc1c(C(=O)N/N=C/c2cccc(OCc3cccc(Cl)c3)c2)nnn1-c1nonc1N | 98 | 2 | -6 | 104 | 2 | / | / | /
SMILES | MEKK2wt PB1 HTS | MEKK2 mut-MEK5 | SKN-1 block | MEKK3 PB1 HTS | NRP1-CendR mod | MEKK2wt confirm | MEKK2mut confirm | MEKK3 confirm
C=CCc1ccc(OCCOc2ccc(/C=N/n3cnnc3)cc2OCC)c(OC)c1 | 116 | 27* | -2 | 111 | -4 | 101 | -7 | 104
COc1cccc2sc3ccc(C#CC4(N)CCCCC4)cc3c(=O)c12 | 136* | 14 | 1 | 103 | -5 | 145 | 22 | 108
COc1cccc(CNS(=O)(=O)c2ccc(S(=O)(=O)N3CCCC3)cc2)c1 | 601* | 454* | 11 | 112 | -5 | 102 | 1 | 104
C[C@H]1CN([C@@H](C)CO)C(=O)c2cc(C#CC3CCCC3)cnc2O[C@H]1CN(C)C(=O)Cc1ccccn1 | / | / | 9 | / | -4 | / | / | /
CCN(CC)CCC(c1ccc2c(c1)OCO2)c1c(OC)cc(OC)c2ccc(=O)oc12 (stereo not drawn) | 101 | 4 | -4 | 97 | -4 | / | / | /
O=C(NC(NC(=S)Nc1ccc(Cl)cc1Cl)C(Cl)(Cl)Cl)c1cccc([N+](=O)[O-])c1 (stereo not drawn) | 145* | 14 | -1 | 141* | 4 | 131 | 17 | 111
CC(=O)c1ccc(NC(=S)Nc2ccc3[nH]c(=O)[nH]c3c2)cc1 | 7.0*[inhibitor] | -19 | -2 | 5.0*[inhibitor] | 1 | 109 | -2 | 104
CCN(CC)CCCN(C(=O)c1cccc(C)c1)c1nc(-c2ccc(OC)cc2)cs1 | 143* | 14 | 1 | 106 | -1 | 151 | 22 | 106
Cc1ccc(S(=O)(=O)N2CCN(S(=O)(=O)N3CCCCC3)CC2)c(C)c1 | -3.0*[inhibitor] | -20 | 13 | 1.0*[inhibitor] | 0 | 98 | 0 | 100
C=CC[C@@H](CC(=O)N[C@@H](CO)Cc1ccccc1)C(=O)N[C@@H](COC(=O)[C@@H](CC=C)CC(=O)OC(C)(C)C)Cc1c[nH]c2ccccc12 | / | / | 3 | / | -15 | / | / | /
O=C(C1=C[C@@H](c2coc3ccccc3c2=O)C[C@@H](OCc2ccc(CO)cc2)O1)N1CCOCC1 | 101 | 1 | -7 | 82*[inhibitor] | -1 | 97 | -3 | 98
COc1ccc(N2Cc3ccccc3C2=NC(=O)c2ccc(C)cc2)cc1OC | 90 | -5 | 9 | 100 | -23 | / | / | /
CC(=O)n1cc([C@H]2C=C(C(=O)NCc3ccccc3)O[C@@H](OCCCCO)C2)c2ccccc21 | 108 | 1 | -16 | 104 | -20 | / | / | /
